Screening results deposited in PubChem by National Center for Advancing Translational Sciences (NCATS).
Shiga inhibitor = A qHTS for Small Molecule Inhibitors of Shiga Toxin; Vero cells, Shiga toxin protein synthesis inhibition reporter; inhibition, % at 38.7 µM; hit rate 9.2% among 290,000; AID 2315, 2010; in the data active = inhibition mostly above about 28%, no sharp cut-off; inactive = mostly below about 43%; also: 0% is about no effect
LmPK inhibitor = qHTS Assay for Inhibitors of Leishmania Mexicana Pyruvate Kinase (LmPK); Potency, µM (series often up to 57.5 µM), for the others: at the highest dose activity change, negative = inhibition, hits mostly inhibitors; purified LmPK, Kinase-Glo ATP luminescence, 1 h; AID 1721, 2009; hit rate 0.37% among 290,000; Q27686; also: potency is read from the fitted curve at half-maximal effect; % is scaled to controls: 0 for no effect and ±100 for the full control effect
Target sequence (Q27686 whole entry, looked up): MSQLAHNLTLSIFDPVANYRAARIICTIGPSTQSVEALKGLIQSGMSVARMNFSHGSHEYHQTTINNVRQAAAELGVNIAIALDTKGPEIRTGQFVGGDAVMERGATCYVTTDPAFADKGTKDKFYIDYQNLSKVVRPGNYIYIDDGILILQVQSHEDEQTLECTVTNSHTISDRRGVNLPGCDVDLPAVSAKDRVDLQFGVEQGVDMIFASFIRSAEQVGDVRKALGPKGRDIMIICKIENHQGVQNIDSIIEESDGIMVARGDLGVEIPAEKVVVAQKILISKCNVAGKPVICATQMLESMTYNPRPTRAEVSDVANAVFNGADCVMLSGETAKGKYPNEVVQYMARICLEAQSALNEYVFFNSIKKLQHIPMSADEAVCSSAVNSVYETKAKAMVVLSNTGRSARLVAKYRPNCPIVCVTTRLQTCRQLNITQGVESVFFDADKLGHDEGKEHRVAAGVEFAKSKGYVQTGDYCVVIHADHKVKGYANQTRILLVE
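qHTS format; LmPK 0.1 nM; substrates PEP 0.5 mM and ADP 0.1 mM. One-hour room-temperature incubation, then coupled luciferase luminescence; 0.5 nM enzyme wells mark activation.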
Giardia FBPA inh = qHTS Assay for Inhibitors of Fructose-1,6-bisphosphate Aldolase from Giardia Lamblia; A8B2U2; purified Giardia FBPA; Potency, µM (highest dose often 59.6 µM), for the others: top-dose activity, negative = inhibition, most hits filed as inhibitors; hit rate 0.71% among 290,000; AID 2451, 2010; also: potency is read from the fitted curve at half-maximal effect; % is scaled to controls: 0 for no effect and ±100 for the full control effect; nearly all actives have a fitted effect of over 55% in size
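40 nM FBPA preincubated 10 min at RT with compound (up to 57.5 uM final), then substrate plus GAPDH/TPI/NAD/arsenate coupling and diaphorase/resazurin added. Fluorescence read after 20 min at RT, 525/598 nm.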
TbPYK inhibitor = qHTS of Trypanosoma Brucei Inhibitors | pyruvate kinase (Trypanosoma brucei), Q57TT1 | TbPYK enzyme, Kinase-Glo Plus ATP luminescence, 45 min | Potency, µM (top dose mostly 76.8 µM), without a hit: top-dose activity, negative = inhibition, most hits filed as inhibitors | hit rate 0.12% among 410,000 | AID 624173, 2012; also: potency is read from the fitted curve at half-maximal effect; % is scaled to controls: 0 for no effect and ±100 for the full control effect; nearly all actives have a fitted effect of over 50% in size
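Luminescent Kinase-Glo Plus end-point after 45 min room-temperature reaction of T. brucei pyruvate kinase started with 130 uM ADP (final). Buffer TEA 50 mM pH 7.2 with KCl, MgCl2, BSA, Tween-20; titration-based qHTS with fitted concentration-effect curves.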
CHX counter = Cycloheximide Counterscreen for Small Molecule Inhibitors of Shiga Toxin. cell reporter, cycloheximide protein synthesis inhibition counterscreen. max response, %. hit rate 12% among 300,000. AID 2314, 2010; in the data active = max response mostly above about 13%, no sharp cut-off; inactive = mostly below about 14%; also: read at 38.3 µM for the half of the compounds with a filed dose; 0% is about no effect
Sm TGR inh = qHTS Assay for the Inhibitors of Schistosoma Mansoni Peroxiredoxins. Schistosoma mansoni thioredoxin glutathione reductase (TGR), Q962Y6. purified TGR, DTNB reduction, TNB absorbance 405 nm. Potency, µM (titrated, usually from 114 µM), for inactives: at the highest dose activity change, negative = inhibition, hits mostly inhibitors. hit rate 3% among 360,000; also: potency is read from the fitted curve at half-maximal effect; % is scaled to controls: 0 for no effect and ±100 for the full control effect; nearly all actives have a fitted effect of over 60% in size
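First, TGR (20 nM dispensed) and NADPH were mixed with compound. Second, a 15 min room-temperature incubation followed. Third, further NADPH and then DTNB were added to start the reaction. Finally, TNB absorbance was monitored kinetically.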
Starred values were filed as active, the others as inactive. The sample as a whole holds a higher share of hits than the screen did. Unless noted, calls follow the shape of the dose curve; as a rule, active = well fitted curve in the direction sought with a large enough effect; inconclusive = small, poorly fitted or top-dose-only effect, or another doubt; inactive = no such curve, though single readings can be large; an effect the other way counts as inactive or inconclusive.

For O=C(Nc1ccccc1)Nc1nnc(/C=C/c2ccccc2Cl)s1 the results were Shiga inhibitor 6, LmPK inhibitor 2%, Giardia FBPA inh 6%, TbPYK inhibitor -3%, CHX counter 12 and Sm TGR inh -2%.
COc1ccc2o/c(=N/NC(=O)c3cccs3)c(C(N)=O)cc2c1 was read as Shiga inhibitor 71*, LmPK inhibitor 2%, Giardia FBPA inh -4%, TbPYK inhibitor 2%, CHX counter 36* and Sm TGR inh 4%.
`O=C(Nc1ccc(Cl)cc1)OCc1cc(-c2ccccc2Cl)on1` gave Shiga inhibitor 5, LmPK inhibitor 0%, Giardia FBPA inh 0%, TbPYK inhibitor 1%, CHX counter -2 and Sm TGR inh -3%.
O=C(COC(=O)CCS(=O)(=O)c1ccccc1)Nc1ccccc1 was read as TbPYK inhibitor -13% and Sm TGR inh 8.9µM*.
CC(=C/c1ccccc1)/C=C1/SC(N2CCOCC2)=NC1=O was read as Shiga inhibitor 30*, LmPK inhibitor -5%, Giardia FBPA inh 10%, TbPYK inhibitor -1%, CHX counter 23* and Sm TGR inh 0%.
For COc1ccc(NC(=O)c2sc3nc4c(cc3c2N)CN(Cc2ccccc2)CC4)c(OC)c1 the results were Shiga inhibitor -6, TbPYK inhibitor -6%, CHX counter -5 and Sm TGR inh -3%.
Screening CC(CNc1ccccc1O)C(=O)O (configuration not stated) returned Shiga inhibitor -4, LmPK inhibitor -3%, Giardia FBPA inh inconclusive, TbPYK inhibitor -4%, CHX counter -1 and Sm TGR inh 50µM*.
Screening Cc1ccc(C(=O)N2CCc3cc(CNC(=O)CCc4ccccc4)ccc32)cc1 returned TbPYK inhibitor 3% and Sm TGR inh 0%.
O=c1[nH]cnc2c1oc1ccccc12 was read as Shiga inhibitor 70*, LmPK inhibitor -6%, Giardia FBPA inh -5%, TbPYK inhibitor -15%, CHX counter 34* and Sm TGR inh 8%.
C=CCNc1ncnc2c1cnn2-c1ccc(OC)cc1 was read as Shiga inhibitor 61*, LmPK inhibitor -9%, Giardia FBPA inh -15%, TbPYK inhibitor 2%, CHX counter 30* and Sm TGR inh 0%.
`CCn1c(-c2cc(-c3cc(C)ccc3C)nc3ccccc23)n[nH]c1=S` gave Shiga inhibitor 4, LmPK inhibitor 1%, Giardia FBPA inh 19%, TbPYK inhibitor -23%, CHX counter -1 and Sm TGR inh 18%.
Screening O=C(C/C=N/OCc1ccc(Cl)cc1)c1cnc(-c2ccccc2)s1 returned Shiga inhibitor 31, LmPK inhibitor 1%, Giardia FBPA inh -1%, TbPYK inhibitor -5%, CHX counter -3 and Sm TGR inh 16%.
`Cc1ccc(C(=O)c2coc3cc([N+](=O)[O-])c(O)c([N+](=O)[O-])c23)cc1` gave Shiga inhibitor 13, LmPK inhibitor -1%, Giardia FBPA inh inconclusive, TbPYK inhibitor -30%, CHX counter 7 and Sm TGR inh 50µM*.
`O=C(CSc1nncc2ccccc12)N1CCOCC1` gave Shiga inhibitor 37, LmPK inhibitor -1%, Giardia FBPA inh -3%, TbPYK inhibitor 4%, CHX counter 17* and Sm TGR inh inconclusive.
For Cc1ccccc1C(=O)N1CCC(C(=O)N2CCCc3ccccc32)CC1 the results were TbPYK inhibitor -3% and Sm TGR inh -6%.
Screening CC(SCc1ccccc1)C(=O)N/N=C/c1ccc2c(c1)OCO2 (configuration not stated) returned Shiga inhibitor 24, LmPK inhibitor 5%, Giardia FBPA inh 8%, TbPYK inhibitor 0%, CHX counter 8 and Sm TGR inh 2%.
`Cc1ccc2nc(NC(=O)CN3C(=O)C4CC=CCC4C3=O)sc2c1` (configuration not stated) gave Shiga inhibitor 14, LmPK inhibitor 6%, Giardia FBPA inh 3%, TbPYK inhibitor -3%, CHX counter 14* and Sm TGR inh 1%.
O=C(Cn1cc(C(F)(F)F)ccc1=O)NCC1CCCO1 (configuration not stated) was read as TbPYK inhibitor 0% and Sm TGR inh -7%.
For COC(=O)c1ccc(CNC(=O)C(C)N=C2NS(=O)(=O)c3ccccc32)cc1 (configuration not stated) the results were TbPYK inhibitor -10% and Sm TGR inh 0%.
Screening Cc1ccc(-n2c(C)nn(CCOc3ccccc3)c2=O)cc1 returned Shiga inhibitor 67*, LmPK inhibitor -6%, Giardia FBPA inh 2%, TbPYK inhibitor -7%, CHX counter 35* and Sm TGR inh 2%.
`CC(=O)NC(C)Cc1ccccc1` (configuration not stated) gave Shiga inhibitor 14, LmPK inhibitor -2%, Giardia FBPA inh 0%, TbPYK inhibitor 1%, CHX counter -2 and Sm TGR inh -3%.
Screening Cc1ccc(-n2ncc(C(=O)N3CCC(c4ccccc4)C3)c2C2CCN(C(=O)OC(C)(C)C)CC2)cc1 (configuration not stated) returned TbPYK inhibitor 2% and Sm TGR inh 1%.
`CC(C)(C)C(=O)NC(=S)Nc1ccc(F)cc1` gave Shiga inhibitor 87*, LmPK inhibitor 1%, Giardia FBPA inh -1%, TbPYK inhibitor -12%, CHX counter 31* and Sm TGR inh inconclusive.
